# Shown are actives, neighbours in structure and some others; about 7.4% of the full set was active somewhere.
# hNpr1 antagonist: human Npr1 receptor antagonism; P16066; HEK293 hNpr1 GloSensor cGMP, ANP-stimulated luminescence; Potency, µM (titrated, usually from 46.3 µM), most hits filed as inhibitors; 76,000 tested, 1.6% active; calls by dose curve; further: nearly all actives have a fitted effect of over 60% in size
#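 Compound pre-incubated 30 min at room temperature on GloSensor-loaded HEK293 cells stably carrying hNpr1 and the pGS-40F cGMP biosensor. Stimulation uses hNppA at 0.1 nM final; luminescence is taken at baseline and 20 min post-agonist.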
# SNCA expr inhib: inhibitors of alpha-synuclein (SNCA) gene expression | HEK-293 SNCA-luciferase knock-in, luminescence, 24 h | Potency, µM (highest dose often 57.2 µM), most hits filed as inhibitors | 140,000 tested, 0.17% active | AID 1671194; further: nearly all actives have a fitted effect of over 45% in size
# 3T3 cytotox: cytotoxic compounds in NIH 3T3 cells; NIH 3T3 viability, CellTiter-Glo ATP luminescence, 48-72 h; Potency, µM (series often up to 96.7 µM), hits mostly inhibitors; 94,000 tested, 4.3% active; AID 1345082; further: nearly all actives have a fitted effect of over 55% in size
#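 Cytotoxicity was measured by CellTiter-Glo ATP luminescence after 48 or 72 h compound exposure at 37 °C. Mouse NIH 3T3 fibroblasts were seeded at 400 cells/well and dosed by 23 nL pin transfer.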
# SNCA viab count: cell viability loss counter-screen | Potency, µM (top dose mostly 57.1 µM), hits mostly cytotoxic | HEK-293-SNCA-luc viability, GF-AFC fluorescence, 24 h | 150,000 tested, 0.12% active; further: nearly all actives have a fitted effect of over 30% in size
#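 HEK-293-SNCA-luc cells (1500/well) plated 24 h, then exposed 24 h to a dilution series; GF-AFC added 30 min at 37C, fluorescence 405/540 nm; normalised to medium-only and DMSO wells, Hill fit.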
# Luciferase inh: blocks purified firefly luciferase enzyme activity | P08659 | purified P. pyralis luciferase, luminescence, biochemical | Potency, µM (titrated, usually from 115 µM), actives largely listed as inhibitors | 76,000 tested, 2.5% active | AID 1347043; further: nearly all actives have a fitted effect of over 65% in size
# Target sequence (P08659 whole entry, looked up): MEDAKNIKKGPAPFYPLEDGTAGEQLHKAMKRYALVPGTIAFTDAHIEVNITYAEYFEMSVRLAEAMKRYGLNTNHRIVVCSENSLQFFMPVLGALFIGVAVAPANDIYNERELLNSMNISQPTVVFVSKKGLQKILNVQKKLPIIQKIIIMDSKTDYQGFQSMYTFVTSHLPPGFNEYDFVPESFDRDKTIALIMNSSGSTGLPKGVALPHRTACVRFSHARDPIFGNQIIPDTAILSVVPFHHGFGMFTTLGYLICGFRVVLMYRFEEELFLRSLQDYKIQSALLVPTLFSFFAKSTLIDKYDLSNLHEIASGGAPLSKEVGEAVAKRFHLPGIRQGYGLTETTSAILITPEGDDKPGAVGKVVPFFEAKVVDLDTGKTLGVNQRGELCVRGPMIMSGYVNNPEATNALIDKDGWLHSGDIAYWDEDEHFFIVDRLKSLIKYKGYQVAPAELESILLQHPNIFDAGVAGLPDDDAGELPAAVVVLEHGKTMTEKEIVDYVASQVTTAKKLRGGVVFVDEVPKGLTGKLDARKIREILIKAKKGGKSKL
#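 Luminescence read by CCD imager after adding enzyme (10nM final) to wells holding compound, titrated in qHTS. Substrates 10uM each D-luciferin and ATP; buffer 50mM Tris acetate pH 7.5, 10mM Mg acetate, Tween-20, BSA.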
# HEK cytotox: kills HEK 293 cells. Potency, µM (titrated, usually from 115 µM), usual class: inhibitors. AID 1345083. 94,000 tested, 6.6% active. HEK 293 viability, ATP luminescence (CellTiter-Glo), 48-72 h; further: nearly all actives have a fitted effect of over 60% in size
#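 ATP-coupled CellTiter-Glo luminescence served as viability read-out, recorded 10 min after reagent addition at room temperature. HEK 293 cells, 250 cells/well, had been incubated with pintool-transferred compound for 48 or 72 hr at 37 degree Celsius.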
# Numbers stand for hits; . = inactive; ? = inconclusive; / = no result given; [ ] = remark or other dose. Unless noted, the call rests on the fitted dose curve; in most records, active means well fitted curve in the direction sought with a large enough effect; inconclusive means small, poorly fitted or top-dose-only effect, or another doubt; inactive means no such curve, though single readings can be large; an effect the other way counts as inactive or inconclusive.
SMILES,hNpr1 antagonist,SNCA expr inhib,3T3 cytotox,SNCA viab count,Luciferase inh,HEK cytotox
Cc1noc(C)c1-c1cc2c(cc(C)n2C)c(-c2cccc(CO)c2)n1,.,.,45µM,.,.,?
O=C(NCC(=O)N1CCC(Cc2ccccc2)CC1)c1ccc(-c2cccc(C(F)(F)F)c2)cc1,/,.,?,.[12.5 µM],/,?
O=[S+]1([O-])c2cccnc2OC(COc2ccccc2)CN1C1Cc2ccccc2C1 (stereo unspecified),/,.,?,.,/,?
O=C(C1CC(=O)N(c2n[nH]c3cccc(F)c23)C1)N1CCCC1 (stereo unspecified),.,.,.,.,.,.
COc1ccc(NS(=O)(=O)c2sc3ccc(Cl)cc3c2C)cc1N1CCNCC1,/,/,/,.,/,/
Cc1ccsc1CN1CCCCC12Cc1ccccc1CNC2=O (stereo unspecified),/,.,?,.,/,32µM
O=C(NCCCc1ccccc1)c1ccc2oc(-c3ccncc3)nc2c1,/,.,?,.,/,?
CSc1ncc(CN2CCOC(Cc3cccc(C(F)(F)F)c3)C2)cn1 (stereo unspecified),.,.,28µM,.,.,22µM
CCc1cc(=O)n(CC(=O)Nc2cc(OC)c(OC)c(OC)c2)c(-c2ccccc2)n1,?,?,?,?,.,44.7µM
Cc1nn(-c2ccccc2)c2c1C(C(C)C)N(C1CN(C(=O)Cc3ccccn3)C1)C2=O (stereo unspecified),/,/,.,/,/,?
CC(C)NC(=O)c1cn2cc(-c3ccc(C(F)(F)F)cc3)sc2n1,/,.,.,.,/,.
COc1cccc(CN2CCCC(C(=O)NCc3ccccc3)CCNC(=O)CC2)c1 (stereo unspecified),.,.,.,?,.,.
COc1ccc(-c2cnc3n[nH]c(-c4sccc4C)c3n2)cc1OC,.,?,?,.,.,63µM
Cc1cc(F)cc(CN2CCOc3cc([S+](=O)([O-])N(C)C)ccc3C2)c1,.,.,40µM,.,.,79µM
CC1(C)[C@H](Cc2cc(CC3CCCCC3)on2)C[C@@H]1NC(=O)c1ccccc1,?,?,56µM,?,.,32µM
CC(Oc1cccc(Cl)c1)C(=O)Nc1ccc2c(N3CCOCC3)ncnc2c1 (stereo unspecified),.,.,?,.,.,44.7µM
CCOC(=O)C1CCCN(C(=O)c2ccc3oc(-c4ccncc4Cl)nc3c2)C1 (stereo unspecified),/,.,?,.[12.5 µM],/,?
FC(F)(F)Oc1cccc(CN2CCNc3cc(Nc4cccnc4)ncc3C2)c1,.,?,?,?,?,?
O=C1COc2ccc(OCC3CC3)nc2CN1Cc1ccccc1,.,.,?,.,.,?
CCS(=O)(=O)c1oc(-c2ccc(F)cc2)nc1S(=O)(=O)c1ccccc1,/,?,/,7.9µM,/,/
COc1cc(F)ccc1-c1cnc2n[nH]c(-c3ccccc3)c2n1,.,.,?,.,.,?
Cc1ccccc1C(=O)N1CCCC1C(=O)N1CCCC1c1nc2ccncc2[nH]1 (stereo unspecified),/,.,.,.,/,.
CN(Cc1ccccc1)Cc1cc(C[C@H]2CNCC[C@H]2CC(=O)N2CCOCC2)no1,.,.,.,.,.,.
COCc1cc(C[C@@H]2C[C@H](NS(C)(=O)=O)C2(C)C)no1,.,.,.,.,.,.
O=C1NCc2ccccc2CC12CCCN2Cc1cc(F)ccc1F (stereo unspecified),/,.,?,.,/,35µM
SMILES,hNpr1 antagonist,SNCA expr inhib,3T3 cytotox,SNCA viab count,Luciferase inh,HEK cytotox
O=C(Cc1c[nH]c2ncc(-c3ccccc3)cc12)NCC1CCOCC1,.,.,?,.,.,79.4µM
CCOC(=O)N1CCC(Oc2cnc3c(ccn3-c3cncnc3)c2)CC1,.,.,10µM,.,.,.
O=S(=O)(NCC1CN(CC2CC2)CC12CCCCC2)c1cccs1 (stereo unspecified),/,.,?,.,/,?
Fc1ccc(CN2CC[C@H](c3nc4cc(Cl)ccc4o3)C2)cc1F,.,.,?,.,.,89µM
COc1ccc(CNC(=O)C2CCN(C(=O)c3ccc(-c4cncnc4)cc3)CC2)cc1,/,/,.,/,/,?
COc1ccc(CC(=O)N2CCN(c3nccc(Nc4ccccc4Cl)n3)CC2)cc1,/,.,39.8µM,.,/,?
O=C(c1cc(-c2cccc(C(F)(F)F)c2)c2nncn2n1)N1CCCC1,/,.,.,.,/,.
Cc1cc(C)cc(-c2ccc(CN3CCCC(NC(=O)c4cccnc4)C3)cc2)c1 (stereo unspecified),/,.,20µM,.,/,20µM
O[C@@H]1C[C@@H](c2nc(-c3ccc(C(F)(F)F)cc3)no2)N(Cc2cccc(OC(F)(F)F)c2)C1,.,.,?,.,35.5µM,79.4µM
O=C(NC1CCN(c2cc(-c3ccc(F)cc3)[nH]n2)C1)c1cc(Cl)ccc1F (stereo unspecified),.,.,35µM,.,.,?
CCOc1ccc(NC(=O)c2cc3c(s2)CN(C2CCCC2)C3)cc1,.,.,?,.,.,?
